Experimental data from PMC5540273 (PLoS ONE, 2017).
Like-named read-outs stand apart in the source and are kept apart here.

Key:
Conditions in all cases: n = 1
CHEK2 = tested on: CHEK2
CIT = tested on: CIT
CLK1 = tested on: CLK1
CLK2 = tested on: CLK2
CLK3 = tested on: CLK3
CLK4 = tested on: CLK4
CSF1R-autoinhibited = tested on: CSF1R-autoinhibited
CSF1R = tested on: CSF1R
CSK = tested on: CSK
CSNK1A1L = tested on: CSNK1A1L
[1] = concentration: 1 μM, replicates: in singlicate
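Note: KINOMEscan kinase panel screen.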

Compound	%Inh (CHEK2; [1])	%Inh (CIT; [1])	%Inh (CLK1; [1])	%Inh (CLK2; [1])	%Inh (CLK3; [1])	%Inh (CLK4; [1])	%Inh (CSF1R-autoinhibited; [1])	%Inh (CSF1R; [1])	%Inh (CSK; [1])	%Inh (CSNK1A1L; [1])	%Inh (CHEK2; 1 µM)	%Inh (CIT; 1 µM)	%Inh (CLK1; 1 µM)	%Inh (CLK2; 1 µM)	%Inh (CLK3; 1 µM)	%Inh (CLK4; 1 µM)	%Inh (CSF1R-autoinhibited; 1 µM)	%Inh (CSF1R; 1 µM)	%Inh (CSK; 1 µM)	%Inh (CSNK1A1L; 1 µM)
Cc1ccc(C(=O)Nc2ccc(Nc3ccnc4cc(-c5ccccn5)ccc34)cc2O)cc1.Cl [GW440146]	4%	2%	13%	1%	0%	23%	0%	35%	34%	0%										
CC(=O)Nc1nc2cnc(Nc3cc(NC(=O)c4cccc(CCC#N)c4)ccc3C)nc2s1	0%	34%	0%	3%	0%	12%	0%	90.9%	0%	0%										
O=C(Nc1n[nH]c2nc(-c3nccs3)c(Br)cc12)C1CC1 [SB-742251]	0%	3%	1%	0%	11%	0%	17%	0%	0%	19%										
Cn1cncc1-c1ccc2ncnc(Nc3ccc(OCc4ccccc4)cc3)c2c1 [GW320571]	0%	6%	23%	57%	100%	32%	0%	0%	0%	22%										
CCn1c(-c2ccccn2)nc2cnccc21 [SB-736398]	0%	20%	3%	0%	0%	4%	4%	42%	0%	0%										
Cc1cccc(-c2nc(-c3ccc(S(C)(=O)=O)cc3)sc2-c2ccnc(NCCc3ccccc3)c2)c1	0%	0%	8%	2%	12%	1%	1%	72%	2%	0%										
COc1ccc(Nc2nccc(NCCNC(=O)Nc3ccccc3F)n2)cc1 [GSK1379901]	0%	0%	32%	0%	100%	29%	0%	11%	3%	0%										
Cc1ccc(NC(=O)Nc2cccc(C(F)(F)F)c2)cc1 [GSK955403]											0%	29%	3%	36%	0%	0%	0%	0%	28%	0%
CS(=O)(=O)c1ccc(-c2nc3n(c2-c2ccncc2)CCC3)cc1 [SKF-105942]	0%	4%	11%	0%	0%	0%	0%	0%	100%	2%										
CN(C)CCN(C)C(=O)c1cc(-c2ccncc2)c(-c2ccc(Cl)c(O)c2)o1.Cl.Cl [SB-710397]	12%	21%	18%	0%	9%	25%	0%	3%	0%	20%										
Nc1ncnc2[nH]c(-c3ccccc3)nc12 [AH5015]	0%	9%	67%	57%	0%	71%	7%	13%	0%	1%										
COc1ccc(CNC(=O)NC2CCN(c3ccnc(Nc4cc(OC)c(OC)c(OC)c4)n3)C2)cc1 (stereo not drawn) [GSK1379748]	47%	20%	11%	0%	0%	0%	17%	13%	0%	0%										
COc1ccc2nc(-c3cccc(C)n3)nc(Nc3ccncc3)c2c1 [GSK204919]	0%	73%	18%	0%	2%	26%	0%	3%	0%	5%										
COc1cccc(NC(=O)NC2CCN(c3ccnc(Nc4ccc(F)cc4)n3)C2)c1 (stereo not drawn) [GSK1379721]	27%	23%	25%	1%	21%	0%	17%	14%	6%	0%										
COc1cc(Nc2nccc(N3CCC(NC(=O)Nc4cc(C)ccc4C)C3)n2)cc(OC)c1OC (stereo not drawn) [GSK1379762]	0%	11%	32%	6%	0%	29%	0%	14%	0%	17%										
Cc1c(O)cccc1Nc1ccnc2ccc(C(F)(F)F)cc12.Cl [GW466413]	0%	42%	22%	14%	0%	38%	0%	0%	0%	3%										
O=C(Nc1n[nH]c2nc(-c3nccs3)c(Br)cc12)C1CCCC1 [SB-742609]	0%	36%	22%	0%	4%	0%	0%	3%	0%	6%										
O=C(O)COc1ncnc2cc(-c3ccc4[nH]ncc4c3)sc12	1%	8%	76%	43%	0%	79%	0%	0%	0%	0%										

Compound	%Inh (CHEK2; [1])	%Inh (CIT; [1])	%Inh (CLK1; [1])	%Inh (CLK2; [1])	%Inh (CLK3; [1])	%Inh (CLK4; [1])	%Inh (CSF1R-autoinhibited; [1])	%Inh (CSF1R; [1])	%Inh (CSK; [1])	%Inh (CSNK1A1L; [1])	%Inh (CHEK2; 1 µM)	%Inh (CIT; 1 µM)	%Inh (CLK1; 1 µM)	%Inh (CLK2; 1 µM)	%Inh (CLK3; 1 µM)	%Inh (CLK4; 1 µM)	%Inh (CSF1R-autoinhibited; 1 µM)	%Inh (CSF1R; 1 µM)	%Inh (CSK; 1 µM)	%Inh (CSNK1A1L; 1 µM)
Clc1cc(Cl)cc(Nc2ccnc(Nc3cc(Cl)cc(Cl)c3)n2)c1 [GSK175726]	0%	22%	17%	36%	22%	38%	0%	3%	0%	0%										
CCn1c(-c2cccnc2O)nc2cnccc21 [SB-736715]	0%	0%	10%	0%	0%	0%	2%	0%	0%	84%										
CC(C)(C)c1ccc(C(=O)Nc2cn3cc(-c4cccnc4)ccc3n2)cc1	6%	28%	84%	41%	32%	74%	10%	30%	13%	15%										
Cc1cccc(-c2nc(Nc3cccc(C(N)=O)c3)c3ccccc3n2)n1 [GW876019]	0%	45%	18%	6%	14%	0%	0%	0%	0%	3%										
Fc1cccc(COc2nnc(-c3ccc4c(c3)CCO4)o2)c1	10%	0%	32%	13%	0%	53%	0%	11%	0%	12%										
Cc1nnc(-c2ccc3occ(-c4ccc(S(C)=O)cc4)c3c2)[nH]1 (stereo not drawn)	10%	0%	0%	22%	0%	29%	8%	5%	0%	26%										
COc1cc2nccc(Nc3ccc(NC(=O)c4ccc(C)cc4)c(O)c3)c2cc1OC.Cl [GW440132]	11%	11%	37%	0%	87%	14%	15%	18%	0%	9%										
Cc1cc(N2Cc3ccccc3C2)nc(Nc2ccc(S(=O)(=O)N3CCOCC3)cc2)n1.Cl [GSK1669917]	0%	0%	9%	0%	1%	11%	0%	4%	0%	0%										
Cc1cc(NCC(c2ccccc2)c2ccccc2)nc(NCc2ccc(C(F)(F)F)cc2)n1 [GW497681]	18%	30%	15%	0%	37%	15%	30%	6%	0%	2%										
Cn1ccc2ncnc(Oc3ccc(NC(=O)Nc4ccccc4)cc3)c21	14%	22%	1%	0%	0%	14%	10%	95.1%	0%	3%										
Cc1ccc(-c2cc(-c3c[nH]nc3-c3ccccn3)ccn2)cc1 [GW684088]	53%	26%	14%	9%	0%	38%	49%	14%	0%	0%										
COC(=O)c1c(-c2ccccc2)c2cc(OC)ccc2c(=O)n1Cc1ccccc1	15%	6%	0%	4%	0%	5%	20%	51%	0%	4%										
O=C(Nc1n[nH]c2cc(-c3cccc(F)c3F)ccc12)C1CC1 [SB-733894]	0%	6%	0%	13%	0%	0%	0%	7%	0%	0%										
Cc1cccc(-c2nc(Nc3ccncc3)c3ccccc3n2)n1 [GW855857]	0%	91.1%	10%	8%	31%	0%	0%	0%	4%	10%										
COc1ccccc1CNC(=O)c1cc(C(=O)c2ccccc2C)c[nH]1 [GSK364507]	0%	9%	17%	0%	0%	9%	0%	11%	0%	20%										
Cc1ccccc1-n1cnc2c(N)ncnc21 [SKF-97510]	0%	0%	2%	26%	0%	0%	0%	6%	7%	0%										
COc1cc2ncnc(Nc3ccc4nc(-c5ccccc5)[nH]c4c3)c2cc1OC.Cl [GW282450]	26%	59%	14%	0%	12%	3%	0%	3%	10%	0%										
O=C(Nc1ccccc1)Nc1cccc(Oc2ccc3nccn3n2)c1	1%	100%	6%	0%	0%	0%	0%	99.6%	0%	59%										
